Structures are written as SMILES. The campaign covered roughly 60,000 compounds. About 370 (0.62%) were called active. This excerpt belongs to a sample that is enriched for actives. A number with no mark means an inactive call. No stated cut-off is given here; in the data, active means inhibition above about 17%; inactive means the rest.

Mitogen-activated protein kinase 10 (Homo sapiens), sequence (P53779 whole entry, looked up): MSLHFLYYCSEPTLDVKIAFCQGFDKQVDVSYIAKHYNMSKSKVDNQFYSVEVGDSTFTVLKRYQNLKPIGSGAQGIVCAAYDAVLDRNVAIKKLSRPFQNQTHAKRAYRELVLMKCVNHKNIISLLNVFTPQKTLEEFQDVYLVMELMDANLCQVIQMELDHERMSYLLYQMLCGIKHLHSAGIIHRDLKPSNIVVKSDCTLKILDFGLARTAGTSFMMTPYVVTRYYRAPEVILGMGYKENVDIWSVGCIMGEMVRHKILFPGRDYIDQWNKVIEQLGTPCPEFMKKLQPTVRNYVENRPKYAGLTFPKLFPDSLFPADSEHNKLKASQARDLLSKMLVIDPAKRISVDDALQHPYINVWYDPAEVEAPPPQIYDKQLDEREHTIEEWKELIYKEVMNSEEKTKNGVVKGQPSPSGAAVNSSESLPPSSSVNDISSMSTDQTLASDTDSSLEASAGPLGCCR

The experiment addresses Mitogen-activated protein kinase 10 (Homo sapiens) (UniProt P53779). The experiment in a line: JNK3 kinase activity inhibitors, primary screen, biochemical, human, purified enzyme (AID 746).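 Further: 0% = DMSO and 100% = reference inhibitor.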 The following applies: HTS, at 8 µM, hits give high values.
For the compound `CCOc1cc(C(=O)Nc2ncccn2)cc(OCC)c1OCC`, the inhibition – broadly, the change of the read-out against control, counted positive when it falls – is -1.81%. As for `COc1ccc(NC2CC(=O)N(C)C2=O)cc1` (stereo unspecified), the inhibition is -1.99%.

For `CCCc1[nH]nc2c1C(c1ccc(OC(=O)c3ccco3)cc1)C(C#N)=C(N)O2` (stereo unspecified), the inhibition was 6.15%. For the compound `N#Cc1c(/N=C/N2CCCC2)oc(-c2ccccc2)c1-c1ccccc1`, the inhibition was -3.67%. The value for `Cc1cc2c(=O)n(C)c(SCC(=O)c3cc4ccccc4o3)nc2s1` was -3.37%. With `COc1ccc(NC(=O)c2c(SC)nsc2SC)cc1`, the inhibition was -3.4%. The value for `O=S(=O)(NCCOc1cccc2cccnc12)c1ccc(F)cc1` was -0.52%.

Take `FC(F)(F)c1cc(-c2ccco2)nc(N2CCOCC2)n1`: the inhibition was 2.31%. Regarding `CCOc1ccccc1C1NC(=O)NC(C)=C1C(=O)OCc1ccco1` (stereo unspecified), the inhibition is 2.09%.

`COc1cccc(OC)c1C(=O)Nc1nnc(C(C)C)s1`: the inhibition was -2.05%. The value for `O=C1NC(c2ccncc2)Nc2sc3c(c21)CCCC3` (stereo unspecified) was 4.12%; that for `CCn1cc(C(=O)N2CCN(C3CCCCC3)CC2)c2cc(OC)c(OC)cc2c1=O` was -1.36%; that for `Cc1ccc2c(c1)C(O)(CC(=O)c1cccnc1)C(=O)N2` (stereo unspecified) was 4.44%. With `CC(CN1CCCCC1)OC(=O)c1ccccc1Cl` (stereo unspecified), the inhibition is 2.81%. The value for `CCc1ccccc1NC(=O)c1cccs1` was 6.07%; that for `Cn1c(=O)[nH]c(=O)c2c1nc(CN1CCN(c3ccccc3F)CC1)n2CCc1ccccc1` was 3.94%; that for `Cc1noc(C)c1S(=O)(=O)N(CC(=O)Nc1ccc2c(c1)OCCO2)c1ccc(C(C)C)cc1` was 0.66%.

As for `COc1ncnc2c1N=C1CC(C)(C)CC(N)=C1S2`, the inhibition is -12.2%.

Turning to `Cn1cccc1Cc1nnc(SCC(=O)NCc2ccc3c(c2)OCO3)n1CCc1ccccc1`, the inhibition was -1.11%.

As to `Clc1ccc(Cc2nnc(-c3cccs3)o2)cc1`, the inhibition was 2.19%.

As to `Cc1cc(O)ccc1-c1cnc2ccccc2n1`, the inhibition is 25.6% (active).

As to `Cc1c(C(=O)NCC2CCCO2)sc2nc(-c3ccccc3)cn12` (stereo unspecified), the inhibition was -3.26%. With `CCn1c(SCC(=O)c2ccc(Cl)s2)nnc1-c1cccs1` the figure was -1.37%; with `Cc1cc(C)n(C(=O)c2ccc(C)c(S(=O)(=O)N3CCOCC3)c2)n1`, 1.61%.

Consider `CC(=NCc1ccco1)C1=C(O)c2ccccc2C1=O`, for which the inhibition was 32.9% (active).

On to `CSc1nc(C)nc2c1c(=O)n(C)c(=O)n2C`, for which the inhibition is 4.34%.

Turning to `Cc1ccc(CNC(=O)CCCNC(=O)c2ccc(Cl)cc2)n1C`, the inhibition was 10.2%. With `O=C1C(C=NCC2CCCO2)=C(O)c2ccccc21` (stereo unspecified), the inhibition was 3.41%. With `Cc1ccccc1NC(=O)c1cnn(-c2ccccc2)c1NC(=O)c1ccco1` the figure was -3.45%; with `Cc1ccccc1CSc1nnc(Cn2c(=O)sc3ccccc32)n1C`, 0.98%; with `C=C1c2cc(CC)ccc2NC(=O)N1c1ccc(C)cc1`, -1.58%. The value for `COc1cccc2c(=O)n(CC(=O)N3CCCCCC3)ccc12` was 1.14%; that for `O=C(Cn1[nH]c(=O)c2ccccc2c1=O)Nc1cccc(-c2nnc3n2CCCCC3)c1` was -2.76%; that for `CS(=O)(=O)N1CCN(C(=O)Cc2ccccc2)CC1` was 7.69%. With `Cc1c(CN2CCC(C)CC2)c(=O)n(-c2ccccc2)n1C` the figure was 0.5%. Consider `CC(C)COC(=O)C1C2C=CC3(CN(C(C)c4ccc(Br)cc4)C(=O)C13)O2` (stereo unspecified), for which the inhibition was -6.16%. For the compound `CC(=O)NC(C)(C)C1CC=C(C)/C(=N\O)C1` (stereo unspecified), the inhibition is 0.98%. The value for `Nc1nnc(SCCN2C(=O)c3ccccc3S2(=O)=O)s1` was -1.92%.

As to `O=C(NCc1ccco1)c1ccc(CS(=O)(=O)Cc2ccc(F)cc2)o1`, the inhibition was 2.1%. Consider `COc1ccc(OC)c(C2N(c3ccccn3)C(=O)C3CCCN32)c1` (stereo unspecified), for which the inhibition is 1.09%.

As to `O=C(NCC12CC3CC(C1)CC(CNC(=O)N1CCCC1)(C3)C2)N1CCCC1`, the inhibition was 2.23%. With `O=C(CSc1nc2c(cnn2-c2ccc(F)cc2)c(=O)[nH]1)N1CCCCCC1`, the inhibition was 1.45%.

For the compound `CC(C)n1c(SCC(=O)Nc2ccccc2N2CCCCC2)nc2c1c(=O)n(C)c(=O)n2C`, the inhibition is 0%.

For `NC(=O)CCCC1=NS(=O)(=O)c2ccccc2N1`, the inhibition was 11.7%.

For the compound `COC(=O)c1cc(NC(=O)CN2CCC(C(N)=O)(N3CCCCC3)CC2)cc(C(=O)OC)c1`, the inhibition was -2.8%. With `CCOC(=O)c1sc(N(Cc2ccccc2)C(=O)CN2C(=O)CN(C)C2=O)nc1C` the figure was 0.36%.

Source of the values: PubChem BioAssay AID746 (The Scripps Research Institute Molecular Screening Center, 2007).
